Several values for one entry are separate records, joined by “and”; a condition that tells them apart may be missing. Identical values can stand only once. The source holds several records for some structures; these can differ, active in one and inactive in another. Activity calls are given as the source filed them. Unless noted, how the calls were made is not given here.
Tests used:
[1] = tested on: Wnt5a (protein binding on small-molecule microarray); test: Wnt5a binders on small-molecule microarray, primary screen, biophysical, 635/667 nm fluorescence (AID 1142); details: 635 nm fluorescence, higher = more signal;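 further: fluorescence read at 667 nm with signal to noise per printed feature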
[2] = cell viability in Huh7 cells, primary screen, cytotoxicity control for HCV replication inhibitor project, CellTiter-Glo luminescence, basal, 48 h (AID 1143); details: Huh7 HCV replicon, higher = more signal, called active from +8 up or from −8 down;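 further: Huh7 hepatoma cells carrying a hepatitis C replication reporter with no stimulus; test concentration not given here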
[3] = P. aeruginosa biofilm formation inhibitors, primary screen, PAO1 strain, BacTiter-Glo luminescence, LB-PBS (AID 1144); details: 12 h, higher = more signal
[4] = CREB reporter modulators without forskolin, primary screen, cell-based, PC12, CRE-LacZ reporter, unstimulated (AID 1145); details: no forskolin, luminescence, 4.5 h, higher = more signal, called active from +8 up or from −8 down
[5] = CREB reporter modulators under forskolin, primary screen, cell-based, PC12, CRE-LacZ reporter, forskolin-stimulated (AID 1146); details: luminescence, 4.5 h, higher = more signal, called active from +8 up or from −8 down;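 further: PC12 cells with 6xCRE LacZ reporter stimulated by forskolin 10 µM; beta-galactosidase reporter signal reflecting CREB driven transcription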
[6] = target: Streptavidin (Streptomyces avidinii) (UniProt P22629); test: streptavidin binders on small-molecule microarray, primary screen, artefact control for SMM compound annotation, biophysical, 635/667 nm fluorescence (AID 1147); details: streptavidin binding, higher = more signal;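 further: signal reflects streptavidin binding to arrayed compounds as a control protein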
Sequence of Streptavidin (Streptomyces avidinii) (P22629 whole entry, looked up): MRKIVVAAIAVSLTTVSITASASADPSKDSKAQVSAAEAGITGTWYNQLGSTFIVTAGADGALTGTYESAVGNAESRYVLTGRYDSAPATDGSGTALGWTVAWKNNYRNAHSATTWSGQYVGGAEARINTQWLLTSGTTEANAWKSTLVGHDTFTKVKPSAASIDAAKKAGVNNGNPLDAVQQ

[7] = small-molecule binders of probe aInhba, primary screen, biochemical, small-molecule microarray, 635/667 nm fluorescence (AID 1148); details: higher = more signal;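 further: score merges 667nm spot fluorescence with signal-to-noise for antibody binding to printed compounds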
Torsin-1A (Homo sapiens) [8] = target: Torsin-1A (Homo sapiens) (UniProt O14656); test: torsin A binders from cell lysate, primary screen, small-molecule microarray, wild-type, 635/667 nm (AID 1149); details: COS7 hTOR1A-WT lysate, 635 nm fluorescence, higher = more signal
Sequence of Torsin-1A (Homo sapiens) (O14656 whole entry, looked up): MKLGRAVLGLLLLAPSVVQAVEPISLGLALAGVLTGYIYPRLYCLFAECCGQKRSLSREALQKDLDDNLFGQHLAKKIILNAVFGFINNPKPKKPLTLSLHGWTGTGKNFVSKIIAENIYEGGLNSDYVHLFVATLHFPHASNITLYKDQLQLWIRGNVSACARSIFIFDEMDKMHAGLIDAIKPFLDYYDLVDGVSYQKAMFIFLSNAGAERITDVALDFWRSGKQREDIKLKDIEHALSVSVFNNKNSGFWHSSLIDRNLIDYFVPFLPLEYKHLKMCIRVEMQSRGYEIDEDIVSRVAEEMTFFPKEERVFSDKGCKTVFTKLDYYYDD

Torsin-1A (Homo sapiens) [9] = target: Torsin-1A (Homo sapiens) (UniProt O14656); test: small-molecule binders of mutant TOR1A in lysate, primary screen, cell lysate, small-molecule microarray, COS7 lysate, 635/667 nm fluorescence (AID 1150); details: COS7 hTOR1A mutant lysate, 635 nm fluorescence, higher = more signal;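 further: score pools 667 nm emission and signal to noise measuring lysate protein binding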
[10] = tested on: Sonic hedgehog protein (Shh); test: small-molecule binders of Shh protein, primary screen, biochemical, small-molecule microarray, 635/667 nm fluorescence (AID 1151); details: small-molecule microarray binding, 635 nm fluorescence; higher = more signal;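 further: Shh protein binding to compounds spotted on small-molecule microarray slides; score combines spot fluorescence intensity with signal-to-noise across triplicate slides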
[11] = E. coli DRC41 culture turbidity changes, primary screen, E. coli filamentation inducer project, strain DRC41, OD650, 48 h (AID 1152);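 further: E. coli MC1000 strain DRC41 lacking acrAB efflux pump and sulA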; details: E. coli DRC41 (acrAB sulA), higher = more signal, called active from +8 up or from −8 down
[12] = small-molecule binders of probe aLefty1, primary screen, biochemical, small-molecule microarray, 635/667 nm fluorescence (AID 1153); details: higher = more signal;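 further: score merges spot fluorescence with signal-to-noise ratio from the scanned slide images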
[13] = PSAC antagonists in infected red cells, primary screen, cell-based, P. falciparum Indochina, OD700, 1 h (AID 1154); details: P. falciparum Indochina infected RBC osmotic lysis, higher = more signal, called active from +8 up or from −8 down
[14] = PSAC antagonists in infected red cells, primary screen, cell-based, P. falciparum Indochina, OD700, 2 h (AID 1155);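 further: lysis reports solute entry through the parasite surface anion channel PSAC; channel blockers reduce lysis of infected cells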; details: P. falciparum Indochina infected erythrocytes, osmotic lysis OD700; higher = more signal, called active from +8 up or from −8 down
[15] = osmotic lysis modulators in infected erythrocytes, primary screen, PSAC antagonist project, cell-based, P. falciparum Indochina, OD700, 3 h (AID 1156); details: higher = more signal, called active from +8 up or from −8 down
[16] = PSAC antagonists in infected red cells, primary screen, cell-based, P. falciparum Indochina, OD700, 18 h (AID 1157); details: P. falciparum Indochina infected erythrocytes, osmotic lysis OD700, 18 h; higher = more signal, called active from +8 up or from −8 down
[17] = modulators of S6 phosphorylation in cells, primary screen, cell-based, A549, cytoblot, luminescence, serum-stimulated (AID 1158); details: A549 phospho-S6 cytoblot, 5 h, higher = more signal;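 further: serum-stimulated A549 lung adenocarcinoma cells; signal is phosphorylated S6 detected by cytoblot immunostaining with HRP secondary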
[18] = target: NADPH oxidase 2 (Homo sapiens) (UniProt P04839); test: NOX2-dependent H2O2 signal modulators, primary screen, NOX inhibitor project, cell-based, HEK293-NOX2, PMA-stimulated, Amplex Red fluorescence (AID 1159); details: 45 min, higher = more signal, called active from +8 up or from −8 down; further: test concentration not given here
Sequence of NADPH oxidase 2 (Homo sapiens) (P04839 whole entry, looked up): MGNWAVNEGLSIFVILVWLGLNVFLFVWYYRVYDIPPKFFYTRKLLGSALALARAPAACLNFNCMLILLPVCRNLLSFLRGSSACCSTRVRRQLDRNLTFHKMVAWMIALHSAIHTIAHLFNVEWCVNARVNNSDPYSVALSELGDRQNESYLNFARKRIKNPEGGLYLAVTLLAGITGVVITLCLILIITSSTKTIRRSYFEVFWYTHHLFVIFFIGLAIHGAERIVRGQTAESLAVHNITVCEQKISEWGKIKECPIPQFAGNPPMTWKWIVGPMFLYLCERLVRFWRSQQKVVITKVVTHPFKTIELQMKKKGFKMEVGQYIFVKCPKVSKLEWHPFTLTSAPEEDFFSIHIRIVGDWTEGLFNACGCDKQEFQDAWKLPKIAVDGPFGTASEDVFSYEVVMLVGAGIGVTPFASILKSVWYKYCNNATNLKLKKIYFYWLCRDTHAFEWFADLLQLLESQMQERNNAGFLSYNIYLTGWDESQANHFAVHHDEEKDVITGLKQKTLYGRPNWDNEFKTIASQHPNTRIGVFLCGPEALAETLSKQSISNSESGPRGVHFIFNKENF

[19] = target: NADPH oxidase 4 (Homo sapiens) (UniProt Q9NPH5); test: NOX4-dependent H2O2 signal modulators, primary screen, NOX inhibitor project, cell-based, HEK293-NOX4, tetracycline-induced, Amplex Red fluorescence (AID 1160); details: 45 min, higher = more signal, called active from +8 up or from −8 down
Sequence of NADPH oxidase 4 (Homo sapiens) (Q9NPH5 whole entry, looked up): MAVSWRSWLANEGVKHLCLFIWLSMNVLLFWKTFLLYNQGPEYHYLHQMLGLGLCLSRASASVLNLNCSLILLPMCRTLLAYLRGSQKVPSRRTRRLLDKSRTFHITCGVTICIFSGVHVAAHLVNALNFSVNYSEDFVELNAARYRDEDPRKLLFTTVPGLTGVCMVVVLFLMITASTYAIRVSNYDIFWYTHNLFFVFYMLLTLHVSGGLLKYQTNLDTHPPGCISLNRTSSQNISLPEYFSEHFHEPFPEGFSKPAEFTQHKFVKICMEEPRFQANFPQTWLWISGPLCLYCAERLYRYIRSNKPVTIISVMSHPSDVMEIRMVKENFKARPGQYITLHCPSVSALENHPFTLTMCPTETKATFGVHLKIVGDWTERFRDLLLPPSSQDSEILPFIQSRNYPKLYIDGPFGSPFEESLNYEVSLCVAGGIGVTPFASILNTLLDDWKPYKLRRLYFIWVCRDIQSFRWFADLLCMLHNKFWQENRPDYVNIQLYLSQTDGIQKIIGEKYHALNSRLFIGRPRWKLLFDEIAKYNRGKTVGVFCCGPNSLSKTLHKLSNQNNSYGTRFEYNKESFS

[20] = target: NADPH oxidase 5 (Homo sapiens) (UniProt Q96PH1); test: NOX5-dependent H2O2 signal modulators, primary screen, NOX inhibitor project, cell-based, HEK293-NOX5, Amplex Red fluorescence (AID 1161); details: HEK293-NOX5, ionomycin, 45 min, higher = more signal
Sequence of NADPH oxidase 5 (Homo sapiens) (Q96PH1 whole entry, looked up): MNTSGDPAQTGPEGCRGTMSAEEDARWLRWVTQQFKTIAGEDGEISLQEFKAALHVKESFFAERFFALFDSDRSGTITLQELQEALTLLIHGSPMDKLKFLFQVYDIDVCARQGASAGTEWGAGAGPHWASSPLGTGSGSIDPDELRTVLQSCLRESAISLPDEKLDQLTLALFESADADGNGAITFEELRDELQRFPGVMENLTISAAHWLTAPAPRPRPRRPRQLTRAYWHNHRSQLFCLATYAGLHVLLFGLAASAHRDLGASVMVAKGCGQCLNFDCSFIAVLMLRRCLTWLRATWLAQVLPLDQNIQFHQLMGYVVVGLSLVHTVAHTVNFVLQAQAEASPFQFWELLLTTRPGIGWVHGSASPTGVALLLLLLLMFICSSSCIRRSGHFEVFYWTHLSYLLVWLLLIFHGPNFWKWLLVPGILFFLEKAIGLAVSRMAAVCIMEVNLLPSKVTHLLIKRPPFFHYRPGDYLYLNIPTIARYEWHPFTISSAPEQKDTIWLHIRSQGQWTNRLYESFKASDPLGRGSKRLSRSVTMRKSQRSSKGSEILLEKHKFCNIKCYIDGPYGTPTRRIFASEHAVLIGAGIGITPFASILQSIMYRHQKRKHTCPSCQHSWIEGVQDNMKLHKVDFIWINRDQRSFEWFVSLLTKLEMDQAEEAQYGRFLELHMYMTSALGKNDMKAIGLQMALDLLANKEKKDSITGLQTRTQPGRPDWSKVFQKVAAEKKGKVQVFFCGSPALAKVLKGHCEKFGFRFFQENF

SMILES	composite z-score [1]	z-score [2]	z-score [3]	z-score [4]	z-score [5]	composite z-score [6]	composite z-score [7]	composite z-score (Torsin-1A (Homo sapiens) [8])	composite z-score (Torsin-1A (Homo sapiens) [9])	composite z-score [10]	z-score [11]	composite z-score [12]	z-score [13]	z-score [14]	z-score [15]	z-score [16]	z-score [17]	z-score [18]	z-score [19]	z-score [20]
C=CCN(Cc1ccccc1)C(=O)C1N(CCOCCO)C(=O)C2C(C(=O)O)C3C=CC21O3 (stereo not given)	-0.0792 and -1.24	-2.27 (inactive) and 0.247 (inactive)	-0.0168 (inactive)	-0.484 (inactive) and -0.753 (inactive)	-0.347 (inactive) and -0.736 (inactive)	-1.36 and -1.24	-0.282 and -0.0645	-2.62 and -3.49	-1.89 and -3.16	-1.64 and -2	2.01 (inactive) and 0.924 (inactive)	0.0429 and 0.101	-0.451 (inactive) and 0.417 (inactive)	-1.31 (inactive) and -0.103 (inactive)	-1.39 (inactive) and -0.519 (inactive)	-1.71 (inactive) and 0.0394 (inactive)	0.506 and 0.245	1.22 (inactive) and 0.583 (inactive)	-0.586 (inactive) and -2.52 (inactive)	0.93 and -0.825
C=CCN(C(=O)C(c1cccs1)N(C(=O)/C=C\C(=O)O)C(C)(C)CO)C(C)(C)C (stereo not given)	-0.291 and -0.768	-0.261 (inactive) and 0.272 (inactive)	-1.52 (inactive) and -1.38 (inactive)	-0.887 (inactive) and -0.761 (inactive)	-0.706 (inactive) and -0.329 (inactive)	-0.689 and -1.22	-0.0581 and -0.0791	-0.331 and -0.511	0.214 and 1.51	-0.645 and -0.105	2.48 (inactive) and 1.85 (inactive)	-0.0647 and -0.103	-0.534 (inactive) and -0.537 (inactive)	-1.13 (inactive) and -0.574 (inactive)	-0.936 (inactive) and -0.092 (inactive)	-1.37 (inactive) and -0.725 (inactive)	1.6 and 0.974	-0.192 (inactive) and -0.0748 (inactive)	-0.755 (inactive) and -0.588 (inactive)	0.163 and 0.51
C=CC[C@@H](O)c1ccc(OCCO)cc1	-0.0578 and -0.579	-0.924 (inactive) and -0.105 (inactive)	0.517 (inactive) and -0.242 (inactive)	-0.431 (inactive) and 0.772 (inactive)	-0.613 (inactive) and -0.949 (inactive)	-1.47 and -0.878	-0.259 and -0.153	0.588 and -3.38	0.479 and -2.42	0.0925 and -0.262	1.23 (inactive) and 1.38 (inactive)	-0.259 and -0.191	3.24 (inactive) and 1.36 (inactive)	-0.971 (inactive) and -1.24 (inactive)	-0.904 (inactive) and -0.902 (inactive)	-2.02 (inactive) and -2.07 (inactive)	2.74 and 0.965	-0.976 (inactive) and -0.495 (inactive)	-0.354 (inactive) and -0.393 (inactive)	-1.22 and -0.2
CO[C@@H]1COC(=O)CC=C[C@H](C)[C@@H](NS(=O)(=O)c2ccc(C)cc2)COC(=O)CC=C[C@@H]1C	0.123 and 0.0913	-0.142 (inactive) and -0.867 (inactive)	-0.675 (inactive) and -1.19 (inactive)	-0.743 (inactive) and 0.42 (inactive)	-0.881 (inactive) and 0.764 (inactive)	0.167 and 0.162	-0.159 and -0.179	0.318 and 2.3	0.505 and 1.55	1.43 and 2.1	0.578 (inactive) and 0.567 (inactive)	-0.186 and 0.0492	0.614 (inactive) and 0.595 (inactive)	0.281 (inactive) and -0.12 (inactive)	-0.153 (inactive) and 0.571 (inactive)	0.401 (inactive) and 0.367 (inactive)	-0.3 and -0.484	0.0381 (inactive) and 0.541 (inactive)	0.724 (inactive) and 0.493 (inactive)	0.423 and 0.277
C=C[C@@H](C)[C@@H](O)c1ccc(OCCO)cc1	-1.29 and -1.06	-0.295 (inactive) and -0.245 (inactive)	-0.828 (inactive) and -0.12 (inactive)	0.105 (inactive) and 1.46 (inactive)	-0.466 (inactive) and -0.637 (inactive)	-1.1 and -0.908	-0.312 and -0.213	-3.3 and -3.39	-2.66 and -2.95	-1.39 and 0.319	0.155 (inactive) and 1.8 (inactive)	-0.237 and -0.102	1.23 (inactive) and 0.481 (inactive)	0.568 (inactive) and -0.311 (inactive)	0.321 (inactive) and -0.929 (inactive)	0.281 (inactive) and -0.873 (inactive)	0.0021 and 0.856	-0.228 (inactive) and -0.985 (inactive)	-0.115 (inactive) and -0.247 (inactive)	-0.0389 and -0.521
O=C1NC(=O)C2C1C=CC(C(O)c1ccc([N+](=O)[O-])cc1)N2Nc1ccc(Cl)cc1Cl (stereo not given)	0.283 and 0.0563	-0.311 (inactive) and -0.861 (inactive)	-1.48 (inactive) and -2.27 (inactive)	0.812 (inactive) and 0.443 (inactive)	0.479 (inactive) and -0.492 (inactive)	0.404 and 0.519	0.0301 and 0.175	0.339 and 1.2	0.703 and 1.22	-0.274 and -0.13	0.302 (inactive) and 1.01 (inactive)	0.134 and 0.623	9.67 (active) and 3.11 (inactive)	0.913 (inactive) and 0.168 (inactive)	0.538 (inactive) and -0.138 (inactive)	-0.988 (inactive) and -1.28 (inactive)	0.474 and 0.7	0.313 (inactive) and 0.609 (inactive)	-5.29 (inactive) and -4.55 (inactive)	-1.98 and -1.75
C=C[C@@H](OC)[C@H](O)c1ccc(O)c(F)c1	-0.843 and -0.24	0.558 (inactive) and -0.495 (inactive)	-0.776 (inactive) and 0.181 (inactive)	0.572 (inactive) and 0.427 (inactive)	-0.881 (inactive) and -0.122 (inactive)	-1.35 and -1.17	-0.314 and -0.154	-1.65 and -0.846	-2.28 and -0.978	-0.644 and 0.0436	0.0737 (inactive) and 1.88 (inactive)	-0.284 and -0.196	0.268 (inactive) and -0.347 (inactive)	-0.132 (inactive) and -0.266 (inactive)	-0.387 (inactive) and -0.924 (inactive)	0.426 (inactive) and -1.02 (inactive)	-0.422 and 1.68	0.203 (inactive) and -0.689 (inactive)	-1.69 (inactive) and -0.842 (inactive)	-1.64 and -1.95
CCN1C(=O)[C@H]2[C@H]3[C@H](O)[C@H](O)CC(=NNC(=O)OCc4ccc(OC)cc4)[C@H]3CC[C@H]2C1=O	0.153	-0.0769 (inactive)	0.619 (inactive)	0.344 (inactive)	-0.287 (inactive)	0.398	0.124	0.275	-0.023	-0.121	0.386 (inactive)	0.792	3.18 (inactive)	-0.464 (inactive)	0.175 (inactive)	0.232 (inactive)	0.479	-0.447 (inactive)	0.0987 (inactive)	0.0869
COc1ccc(-c2ccc3c(n2)CCCN3CC(O)CN2CCCc3nc(-c4ccc(Br)cc4)ccc32)cc1 (stereo not given)	0.353 and 0.0813	-1.86 (inactive) and -0.196 (inactive)	0.766 (inactive) and 0.0378 (inactive)	-0.434 (inactive) and -0.161 (inactive)	-0.152 (inactive) and -0.116 (inactive)	1.41 and 0.932	0.136 and 0.204	0.438 and 0.224	0.528 and 0.588	1.03 and 0.76	-0.018 (inactive) and 0.615 (inactive)	0.684 and 0.209	5.79 (inactive) and 1.91 (inactive)	1.07 (inactive) and 0.581 (inactive)	0.387 (inactive) and 0.0102 (inactive)	0.322 (inactive) and 0.32 (inactive)	-0.506 and -0.456	0.181 (inactive) and 2.63 (inactive)	0.169 (inactive) and 0.657 (inactive)	-2.32 and -0.243
C=CCN(CCCC)C(=O)C(c1cccs1)N(C(=O)/C=C\C(=O)O)c1c(Cl)cccc1CO (stereo not given)	-1.57 and -1.27	0.665 (inactive) and 0.504 (inactive)	-0.428 (inactive) and 0.0609 (inactive)	-0.761 (inactive) and 0.329 (inactive)	0.325 (inactive) and -0.167 (inactive)	-1.55 and -0.309	-0.38 and -0.186	-4.75 and -2.7	-3.62 and -2.89	-1.48 and -1.63	0.518 (inactive) and 0.0558 (inactive)	-0.148 and -0.0099	0.111 (inactive) and 0.897 (inactive)	-0.0165 (inactive) and -0.14 (inactive)	-0.38 (inactive) and 0.0904 (inactive)	0.113 (inactive) and 0.283 (inactive)	1.21 and 0.596	0.148 (inactive) and 0.256 (inactive)	-0.319 (inactive) and -0.507 (inactive)	0.16 and 0.227
